# Bioassay records deposited in PubChem BioAssay by Fisher Drug Discovery Resource Center.
# mcGAS lum: mouse cGAS inhibition by luminescence. recombinant cGAS, Kinase-Glo ATP depletion luminescence. inhibition, % at 12.5 µM. 0.15% of 160,000 active;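 note: 0% = negative control wells and 100% = reference inhibitor with no enzyme activity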
# Target sequence (Q8C6L5 whole entry, looked up): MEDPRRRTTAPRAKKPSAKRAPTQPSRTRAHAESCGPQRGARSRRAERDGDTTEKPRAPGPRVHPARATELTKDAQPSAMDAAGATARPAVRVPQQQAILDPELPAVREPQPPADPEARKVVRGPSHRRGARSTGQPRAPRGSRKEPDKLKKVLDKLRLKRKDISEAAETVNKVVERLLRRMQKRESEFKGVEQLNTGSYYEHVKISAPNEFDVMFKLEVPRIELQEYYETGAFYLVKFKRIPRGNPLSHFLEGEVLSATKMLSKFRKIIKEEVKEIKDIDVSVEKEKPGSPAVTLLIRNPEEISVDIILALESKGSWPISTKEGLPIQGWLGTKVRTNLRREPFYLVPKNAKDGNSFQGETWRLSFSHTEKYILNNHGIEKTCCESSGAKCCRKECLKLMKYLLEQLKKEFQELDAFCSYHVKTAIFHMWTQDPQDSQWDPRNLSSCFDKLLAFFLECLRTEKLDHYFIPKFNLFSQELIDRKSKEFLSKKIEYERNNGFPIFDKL
# NPYLR7 ag: mosquito NPYLR7 agonism; HEK293T NPYLR7/Galpha15, GCaMP6s calcium fluorescence; activation, % at 10 µM; 0.15% of 270,000 active; AID 1259423; in the data active = activation above about 40%;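 note: 0% = vehicle and 100% = reference agonist at the receptor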
# hcGAS lum: inhibitors of human cGAS; AID 1259398; 0.081% of 290,000 active; inhibition, % at 12.5 µM; recombinant h-cGAS, ATP depletion, Kinase-Glo luminescence;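 note: 0% = vehicle reaction and 100% = reaction without DNA for no activity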
# An asterisk follows results filed as active; . = not tested or not shown; ! = repeats disagree. Compounds with a hit are over-represented: about 0.24% of the library has one in this group of screens. Cut-off read from the data, not from the text of the source, unless noted: active = inhibition above about 40%; inactive = the rest.
SMILES,mcGAS lum,NPYLR7 ag,hcGAS lum
CCCCNC(=O)CCCCCNC(N)=O,.,55*,-3
CCCCC(CC)CN=C(N)NC(N)=NCCCCCCN=C(N)NC(N)=NCC(CC)CCCC (stereo not drawn),-5,46*!,4
CN(C)S(=O)(=O)c1ccc(C(=O)Nc2ccc3c(c2)C(=O)c2ccccc2C3=O)cc1,105*,20,-2
Cc1cccc(CC(=O)Nc2cc(C)nn2-c2ncnc3c2cnn3-c2cccc(Cl)c2)c1,-9,4,-5
Cc1ccnc(SCc2cc(=O)c(OC(=O)Cc3ccc(Cl)cc3)co2)n1,33,-13,-2
CCc1ncc(C(=O)N2CCCN(C(=O)c3ccccc3)CC2)[nH]1,.,-6,-9
CCOC(=O)N1CCN(C(=O)CCN(CCOC)c2nc(Cc3cccc(OC)c3)ns2)CC1,-6,17,-4
COc1cccc(-c2nc3ccc(Br)cn3c2NCc2ccccc2)c1,89*!,12,-10
C[n+]1c2cc(N)ccc2cc2ccc(N)cc21,.,120*,68*
CCCc1nc(C(=O)N2CCCC(c3[nH]ncc3CC)C2)cs1 (stereo not drawn),-22,0,-5
CN(Cc1nc(-c2cccnc2)no1)C(=O)CC1COCCN1 (stereo not drawn),.,12,-3
Cc1oc(-c2ccccc2NS(=O)(=O)c2cccc(F)c2)nc1CNC(=O)CC(C)C,.,5,-5
CCCCCc1nn2c(=O)cc(O)nc2s1,-4,-2,-7
Cc1ccc(S(=O)(=O)N=c2ccc(Cl)cn2C(F)F)cc1,.,-7,-3
O=C(c1nccc2ccccc12)N1CCN(CC2CCCC2)CC1,.,126*,-4
CN(C)CCN(C(=O)C1=COCCO1)c1nc2c(F)cccc2s1,-7,-7,-7
C=CCN(Cc1nccn1Cc1ccccc1)C(=O)c1ccc(Cl)cc1,-3,19,-4
COC(=O)c1ccc2c(c1C)NC(c1ccc([N+](=O)[O-])cc1)C1CC=CC21 (stereo not drawn),-1,-2,-1
Cc1c2c(nc3cc4c(cc13)OCO4)CCc1ccccc1-2,.,2,47*
N#CC1C(=N)C(C#N)(C#N)C(c2cccs2)C2CSCC=C12 (stereo not drawn),.,17,-2
CCC(=O)C(C#N)c1nnc(-c2ccccc2)s1 (stereo not drawn),.,8,56*
Cc1cc(C)nc(SCc2cc(=O)c(OC(=O)Cc3ccc(Cl)cc3)co2)n1,31,-10,-1
Cc1c(Br)c(C(F)(F)F)nn1CC(=O)NC(C)C1CC2CCC1C2 (stereo not drawn),.,-1,-5
CN(CCC1(O)CCCC1)C(=O)c1ncn[nH]1,.,12,-6
O=C(CC1SC(=O)NC1=O)Oc1ccc(/C=C2\SC(=O)NC2=S)cc1 (stereo not drawn),.,158*,44*
SMILES,mcGAS lum,NPYLR7 ag,hcGAS lum
O=C(CCn1c(=O)[nH]c2ccccc2c1=O)NCCc1ccccc1Cl,.,-8,0
Cc1nc2ccc(N)cc2s1,1,1,5
CCOC(=O)C1=C(O)/C(=C\c2ccc(N(C)C)cc2)SC1=Nc1ccc(OC)cc1OC,0,79*,2
COc1cc(C=C(C#N)S(=O)(=O)c2ccc(F)cc2)cc(OC)c1OC,.,11,-9
Nc1c2c(nc3ccccc13)CCCC2,-3,-5,-2
COc1ccc(CN2CCN(Cc3cccn3-c3ncccn3)CC2CCO)c(C)c1C (stereo not drawn),-9,49*,-6
CCOc1ccccc1NC(=O)N1CC(=O)N2CCc3c(F)cccc3C2C1 (stereo not drawn),-3,10,0
CCN1/C(=C/C2=CC(=O)CC(C)(C)C2)Sc2ccccc21,.,60*,-5
COc1ccccc1-n1c(CNC(=O)c2ccc(S(=O)(=O)N3CCCC3)cc2)nnc1SCC(=O)Nc1nccs1,-7,10,-5
CCCCN1CN(CCc2c(C)cc(C(C)(C)C)cc2C)Cn2c1nc1ccccc12,-4,-2,0
Cc1cc(C)nc(SCc2cc(=O)c(OC(=O)Cc3ccccc3)co2)n1,87*,-13,3
Cc1cnc(C(=O)Nc2sc3c(c2C(=O)NCC2CCCO2)CCCC3)cn1 (stereo not drawn),.,6,-7
O=c1[nH]c2c(Br)c(Br)c(Br)cc2o1,66*,12,35
CC(=O)NCCC1CN(Cc2cc3ccccc3n2C)CCO1 (stereo not drawn),.,1,3
Cc1ccc(C2=NN(C(=O)CN3CCN(C)CC3)C(c3ccccc3Cl)C2)cc1 (stereo not drawn),0,45*,1
COC(=O)C(Cc1ccccc1)NC(=O)CNC(=O)c1ccc(SC)cc1 (stereo not drawn),.,-8,-4
COc1cc(NC(=O)N2CC(=O)N3CCc4c(F)cccc4C3C2)cc(OC)c1OC (stereo not drawn),-8,43*,-7
Cc1cccc(CC(=O)Nc2cc(C)nn2-c2ncnc3c2cnn3-c2ccccc2)c1,-2,6,-4
CN(C)S(=O)(=O)c1ccc2c(c1)C(=NNc1ccccc1)c1cc(S(=O)(=O)N(C)C)ccc1-2,-5,3,-3
NC(=O)C1CCN(C(=O)c2cc(-c3ccccc3F)nc3cc(-c4ccccc4)nn23)CC1,-3,15,-6
CC(=O)Nc1c(-c2cc(C)cc(C)c2)nc2cc(C)ccn12,1,-4,0
Cc1ccc(C2=NC(=Cc3ccc(N4CCOCC4)s3)C(=O)O2)cc1[N+](=O)[O-],.,14,-36
Cc1ccc(-c2c(NC(=O)C(C)C)n(-c3ccccc3)nc(C)c2=O)cc1,.,4,-4
COCCN=Cc1cc(I)cc(I)c1O,.,51*,77*
Nc1ccc(Oc2cc(N)cc(Oc3ccccc3)c2)cc1,-3,74*,-3
SMILES,mcGAS lum,NPYLR7 ag,hcGAS lum
CC(=O)NC(NC(=S)Nc1ccc(C(=O)O)cc1)C(Cl)(Cl)Cl (stereo not drawn),.,-12,-4
CCn1cc(C(=O)O)c(=O)c2cc(F)c(N3CCNCC3)cc21,-4,-3,-2
CCCCCCNC(=O)CC(c1ccc(Cl)cc1)c1cn(C)c2ccccc12 (stereo not drawn),-11,.,-6
COc1cc(OC)cc(C(=O)N(CCc2ccccc2)CC(=O)Nc2cc(C(C)(C)C)nn2-c2ccccc2Cl)c1,-4,-3,-1
CC(c1ccccc1)c1cn(CCC23CCCN2CCC3)nn1 (stereo not drawn),.,3,-10
Cc1cc(=O)n2[nH]cc(-c3ccc(F)cc3)c2n1,.,-14,-7
COc1ccc(C(=O)N2CCC3(CC2)CN(C2CCC2)CC3CO)cn1 (stereo not drawn),-5,.,48*
CCN(CC)C(=O)c1ccc[nH]1,.,12,-13
Cc1cc(NC(=O)CSc2nc3c(-c4ccccc4)c(C)nn3c(=O)[nH]2)no1,-3,9,46*
CCCCN1C(=O)C(=Cc2cccnc2)NC1=S,.,6,-6
COCc1c(Br)c(C)nc(OCC(=O)N/N=C\c2cc(I)c(O)c([N+](=O)[O-])c2)c1C#N,83*,7,33
O=C1CCCCCN1CO,3,-6,83*
